# Data reported in PubChem BioAssay AID588727 (Southern Research Specialized Biocontainment Screening …, 2011).
# In all, about 350,000 compounds went through this assay and about 450 (0.13%) were called active. No rule for the calls is given here. The list is a sample of the results. Results with a measured potency or affinity are listed apart.
# Test: inhibitors of VEEV TC-83 cytopathic effect, confirmation, Vero cells (AID 588727)
# Settings: VEEV TC-83 cytopathic effect inhibition, at 20 µM
# [1] = stronger effect = higher value unless noted
# [2] = measured here: 10K pilot screen inhibition, stronger effect = higher value
structure (smiles),measurement,setting,value
CC(C)c1ccc(-c2cc(C(=O)N3N=C(C(F)F)CC3(O)C(F)F)c3ccccc3n2)cc1 (stereo not drawn),inhibition,[1],inactive
O=C1CCC(C(=O)N2CCCCO2)CN1CCc1ccccc1 (stereo not drawn),inhibition,[1],2.16% (inactive)
COc1ccc(C2CN=NC2C(=O)c2ccccc2)cc1 (stereo not drawn),inhibition,[1],0.98% (inactive)
Cc1ccc(/C=N/n2c(-c3cccnc3)n[nH]c2=S)o1,inhibition,[1],0.4% (inactive)
CC(=O)Nc1ccc(S(=O)(=O)NC2=NCN(c3cccc([N+](=O)[O-])c3)CN2)cc1,inhibition,[1],0.07% (inactive)
Cc1nn(-c2ccccc2)c2c1C1(C(=O)Nc3ccccc31)N1C(=N2)Sc2ccccc21 (stereo not drawn),inhibition,[1],1.86% (inactive)
CCCCCc1ccc(-c2nnc(N)s2)cc1,inhibition,[1],2.86% (inactive)
CC1=Nc2cc(C(=O)O)ccc2Sc2c(C)ccc(C)c21,inhibition,[1],0.43% (inactive)
CC1=Nc2cc(C(=O)N3CCCC3)ccc2Sc2ccc(C)cc21,inhibition,[1],1.14% (inactive)
CCOc1ccc(CCNC(=O)CCS(=O)(=O)c2ccc(OC)cc2)cc1OCC,inhibition,[1],0.09% (inactive)
O=C(Cn1ncc2c([nH]c3ccccc32)c1=O)NCCc1ccc(Cl)cc1,inhibition,[1],1.06% (inactive)
CCN(CC)c1ccc(-n2cc3c(=O)n(C)c(=O)n(C)c3c2)cc1,inhibition,[1],5.43% (inactive)
Cc1ccc(C)c(NC(=O)c2ccc3ccccc3n2)c1,inhibition,[1],4.34% (inactive)
CC(=O)OCC(=O)C1(O)CCC2C3CC(C)C4=CC(=O)CCC4(C)C3C(O)CC21C (stereo not drawn),inhibition,[1],2.53% (inactive)
C[C@@H]1O[C@@H](O[C@@H]2C=C3CCC4C(CC[C@]5(C)[C@@H](c6ccc(=O)oc6)CC[C@]45O)[C@@]3(C)CC2)[C@H](O)[C@H](O)[C@H]1O (stereo partly drawn),inhibition,[1],23.8% (inactive)
CNC(=O)Nc1ccc(C(=O)N/N=C\C23CC[C@@H](O)CC2(O)CC[C@@H]2[C@@H]3CCC3(C)C(C4=CC(=O)OC4)CCC23O)cc1 (stereo partly drawn),inhibition,[1],3.29% (inactive)
CCCOC1(NC(=O)c2ccccc2)C(C)=CC(=O)C=C1C,inhibition,[1],inactive
CC1CC(C)CN(S(=O)(=O)c2ccc(C(=O)N3CCN(c4ccccc4)CC3)cc2)C1 (stereo not drawn),inhibition,[1],1.42% (inactive)
CCOc1ccc(NS(=O)(=O)c2ccc(C(=O)N(C)CC(=O)Nc3ccc(OC)cc3)cc2)cc1,inhibition,[1],4.36% (inactive)
Cc1ccc(-n2c(SCC(=O)O)nc3sc4c(c3c2=O)CC(C)(C)SC4)cc1,inhibition,[1],0.39% (inactive)
CCN1C(=O)/C(=C/c2cn(-c3ccccc3)nc2-c2cccnc2)SC1=S,inhibition,[1],0.65% (inactive)
CC1CCc2nc(NC(=O)Cc3cccs3)sc2C1 (stereo not drawn),inhibition,[1],4.77% (inactive)
O=C(CCCc1cccs1)Nc1nc2c(s1)CCCC2,inhibition,[1],5.78% (inactive)
COc1ccc(OCC(=O)Nc2nc3c(s2)CCCC3)cc1,inhibition,[1],5.92% (inactive)
O=C(COc1ccccc1)Nc1nc2c(s1)CCCC2,inhibition,[1],3.03% (inactive)
CCOC1CCCC(n2cnc3c(=S)nc[nH]c32)O1 (stereo not drawn),inhibition,[1],2.72% (inactive)
CCCC(=O)Nc1ccc(NC(=O)c2cccc(OC)c2)cn1,inhibition,[1],0.41% (inactive)
COc1ccccc1CCC(=O)OCC(=O)NC1CC1,inhibition,[1],2.29% (inactive)
CCN(CC)S(=O)(=O)c1ccc(C2=NOC3(C2)N(C)c2ccccc2C3(C)C)cc1 (stereo not drawn),inhibition,[1],8.77% (inactive)
CC1=NOC2(C1)N(C)c1ccccc1C2(C)C (stereo not drawn),inhibition,[1],0.08% (inactive)
CCn1c(SCC(=O)OC)nnc1-c1ccncc1,inhibition,[1],0.14% (inactive)
COc1cccc(CC(=O)OCC(=O)NC(C)c2ccc(F)cc2)c1 (stereo not drawn),inhibition,[1],4.67% (inactive)
Cc1cc(-c2nnc(SCCC(=O)Nc3ccccc3)o2)no1,inhibition,[1],0.79% (inactive)
O=C(CSc1nnnn1C1CC1)Nc1ccc(S(=O)(=O)N2CCOCC2)cc1,inhibition,[1],1.19% (inactive)
CN(C)c1ccc(/C=C/c2c([N+](=O)[O-])c(=O)n(C)c(=O)n2C)cc1,inhibition,[1],0.74% (inactive)
COc1ccc(/C=C/c2c([N+](=O)[O-])c(=O)n(C)c(=O)n2C)cc1,inhibition,[1],0.41% (inactive)
Cc1ccc(S(=O)(=O)Nc2cccc(C(=O)N3CCOCC3)c2)cc1,inhibition,[1],inactive
Cc1cc(C)cc(NC(=O)CSc2nc3ccccc3nc2N2CCCC2)c1,inhibition,stronger effect = higher value,4.9% (inactive)
same,inhibition,[2],0.985%
Cc1cc(C)cc(NC(=O)CSc2nc3ccccc3nc2N2CCCCC2)c1,inhibition,stronger effect = higher value,3.44% (inactive)
same,inhibition,[2],1.42%
CCc1ccc(C(C(=O)NC2CCCC2)N(C(=O)c2csnn2)C2CC2)cc1 (stereo not drawn),inhibition,[1],0.43% (inactive)
CCN(CC)S(=O)(=O)c1ccc(OC)c(NS(=O)(=O)c2ccc(F)cc2)c1,inhibition,[1],inactive
